Screening results (PubChem)
An excerpt weighted towards active compounds, which were near 27% of everything screened.
Cav3 T inh = human Cav3.2 channel inhibition, primary screen. O95180. Cav3.2-expressing cells, Fluo-4 calcium fluorescence FDSS; stronger effect = lower value. B-score at 10 µM. actives 4% (n = 100,000). AID 449739;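 active means single-dose well whose peak fluorescence ratio is a statistical outlier from its plate by either plate-standardised score or position-corrected B-score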
CYP2C19 activ = activators of human cytochrome P450 2C19; 96,000 tested, under 10 active; P33261; activation factor at 5 µM; recombinant CYP2C19, luciferin-H EGE luminescence; stronger effect = higher value; 0 = fully inhibited enzyme, 1 = untreated enzyme; AID 1025;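 active means activation factor of at least 2 at 5 µM in the primary screen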;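 further: 0 = wells with 2.5 mM tranylcypromine and 1 = vehicle-only wells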
CYP2C19 inhib = inhibitors of human CYP2C19; CYP2C19 Supersomes, luciferin-H EGE luminescence, 30 min; actives 21% (n = 96,000); P33261; inhibition, % at 5 µM;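 active means CYP2C19 inhibition above a set limit at 5 µM in the primary screen, cut at about 50% in these data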;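 further: plate controls were negative control wells for no effect and 2.5 mM tranylcypromine positive control for full effect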
CYP2C9 inhib = inhibitors of human CYP2C9 | CYP2C9 Supersomes, luciferin-H conversion, luminescence | actives 20% (n = 96,000) | inhibition, % at 5 µM | P11712 | AID 777;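 active means blocking of liver enzyme CYP2C9 beyond about 50% at 5 µM, limit read from the data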
Target sequence (P11712 whole entry, looked up): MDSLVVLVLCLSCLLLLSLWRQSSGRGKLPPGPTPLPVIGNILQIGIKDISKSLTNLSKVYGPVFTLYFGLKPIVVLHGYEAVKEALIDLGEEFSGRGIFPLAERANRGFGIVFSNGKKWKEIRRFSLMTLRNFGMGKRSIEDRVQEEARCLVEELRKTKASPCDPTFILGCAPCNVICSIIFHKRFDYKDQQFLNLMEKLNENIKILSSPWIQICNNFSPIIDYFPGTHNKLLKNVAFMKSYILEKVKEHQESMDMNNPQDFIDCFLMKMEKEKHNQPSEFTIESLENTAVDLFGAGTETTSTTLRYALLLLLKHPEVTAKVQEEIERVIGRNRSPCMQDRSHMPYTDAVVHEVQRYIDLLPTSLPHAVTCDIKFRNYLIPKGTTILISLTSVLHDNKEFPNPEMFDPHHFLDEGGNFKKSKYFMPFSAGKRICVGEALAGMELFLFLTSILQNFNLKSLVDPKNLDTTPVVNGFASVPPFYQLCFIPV
CYP2C9 activ = activators of human CYP2C9; recombinant CYP2C9, luciferin-H conversion, luminescence; stronger effect = higher value; factor 1 = untreated enzyme, 0 = blocked; actives 1.4% (n = 96,000); AID 1024; P11712; activation factor at 5 µM;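 active means activation factor of 2 or more for CYP2C9 at a 5 µM dose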;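 further: 0 = sulfaphenazole-blocked wells and 1 = vehicle-only wells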
* marks the source's active call; other numbers are inactive results.

`O=C(OC(C(=O)NCC1CCCO1)c1ccc(F)cc1)c1cccs1` (stereo not given) gave Cav3 T inh 1.3.
O=C(CCCc1nc(-c2ccccc2)no1)NCc1cccnc1 was read as Cav3 T inh 1.3, CYP2C19 activ 0.8, CYP2C19 inhib 21, CYP2C9 inhib 31 and CYP2C9 activ 0.7.
Screening C/C(=N/OC(=O)c1ccc(C)cc1)c1cccs1 returned Cav3 T inh -1.3, CYP2C19 activ 0.8, CYP2C19 inhib 23, CYP2C9 inhib 35 and CYP2C9 activ 0.7.
Cc1cc2ccccc2n1CCNC(=O)C1CCCCC1 was read as Cav3 T inh -0.18, CYP2C19 activ 0.3, CYP2C19 inhib 68*, CYP2C9 inhib 38 and CYP2C9 activ 0.6.
For CC(C)(C)NCc1ccccc1OCc1cccs1 the results were Cav3 T inh -0.14, CYP2C19 activ 1.1, CYP2C19 inhib -8, CYP2C9 inhib 2 and CYP2C9 activ 1.
NS(=O)(=O)c1ccc(Nc2nc(-c3ccc(O)cc3O)cs2)cc1 was read as Cav3 T inh -0.63, CYP2C19 activ 0.2, CYP2C19 inhib 79*, CYP2C9 inhib 68* and CYP2C9 activ 0.3.
For O=S(=O)(c1ccc(-c2csc(-c3cccnc3)n2)cc1)N1CCCC1 the results were Cav3 T inh -0.13, CYP2C19 activ 0.9, CYP2C19 inhib 14, CYP2C9 inhib 28 and CYP2C9 activ 0.7.
Screening CCCC1=Nc2cc(C(=O)NCCCOC(C)C)ccc2Sc2ccccc21 returned Cav3 T inh -4.1, CYP2C19 activ 0.5, CYP2C19 inhib 46, CYP2C9 inhib 30 and CYP2C9 activ 0.7.
`CCCC(C)c1nnc(NC(=O)C2CCCO2)s1` (stereo not given) gave Cav3 T inh 0.015, CYP2C19 activ 1, CYP2C19 inhib 2, CYP2C9 inhib -11 and CYP2C9 activ 1.1.
For Cc1nc2nc(NCc3cccs3)nn2c(C)c1Cl the results were Cav3 T inh 0.11, CYP2C19 activ 1, CYP2C19 inhib -3, CYP2C9 inhib 10 and CYP2C9 activ 0.9.
Screening CCCC(=O)C1=C(O)C(C(=O)OC)C(C)(C)CC1=NC(C)(C)C (stereo not given) returned Cav3 T inh 4.1*, CYP2C19 activ 1.2, CYP2C19 inhib -20, CYP2C9 inhib -18 and CYP2C9 activ 1.2.
For Cn1c(=O)c2c(ncn2CC(=O)N2CCN(c3ccc(F)cc3)CC2)n(C)c1=O the results were Cav3 T inh 0.98, CYP2C19 activ 1, CYP2C19 inhib 0, CYP2C9 inhib 78* and CYP2C9 activ 0.2.
CN1CCC(=C2c3ccccc3C=Cc3ccccc32)CC1 was read as Cav3 T inh -5*.
`Cc1ccc(CNC(=O)c2ccc(C#CC(C)(C)O)s2)cc1` gave Cav3 T inh -1.3, CYP2C19 activ 1, CYP2C19 inhib 5, CYP2C9 inhib 22 and CYP2C9 activ 0.8.
For Cc1ccccc1NS(=O)(=O)c1ccc2[nH]cc(C(=O)NCCCN3CCOCC3)c(=O)c2c1 the results were Cav3 T inh -1.6, CYP2C19 activ 1, CYP2C19 inhib 0, CYP2C9 inhib 38 and CYP2C9 activ 0.6.
Screening CCN(CC)c1ccc(NC(=O)COC(=O)C23CCC(=O)N2c2ccccc2S3)cc1 (stereo not given) returned Cav3 T inh 0.53, CYP2C19 activ 0.9, CYP2C19 inhib 8, CYP2C9 inhib 33 and CYP2C9 activ 0.7.
Screening CN(C)CCCNCCCNC(=O)/C(=N\O)c1ccccn1 returned Cav3 T inh 0.13.
`CCS(=O)(=O)N1CCCC(C(=O)NCc2cccnc2)C1` (stereo not given) gave Cav3 T inh 0.087, CYP2C19 activ 0.7, CYP2C19 inhib 34, CYP2C9 inhib 1 and CYP2C9 activ 1.
N#CC(c1ccccc1)(c1ncc(C(F)(F)F)cc1Cl)N1CCOCC1 (stereo not given) was read as CYP2C19 activ 0.8, CYP2C19 inhib 20, CYP2C9 inhib 1 and CYP2C9 activ 1.
CCOc1ccc(C(=O)NCc2ccco2)cc1 was read as Cav3 T inh -0.0055, CYP2C19 activ 0.3, CYP2C19 inhib 66*, CYP2C9 inhib -1 and CYP2C9 activ 1.
COC(=O)C1=C(Nc2ccc(C)cc2)C=C(C)C(C(=O)OC)C1c1cccc(OC)c1 (stereo not given) was read as Cav3 T inh -3.9*.
Screening COC(=O)c1cc2oc(C)cc2n1CC(=O)Nc1ccc(OC)c(OC)c1OC returned Cav3 T inh 0.053, CYP2C19 activ 0.4, CYP2C19 inhib 59*, CYP2C9 inhib 63* and CYP2C9 activ 0.4.
`Cc1ccc2[nH]c(=O)c(CN(CC3CCCO3)C(=O)c3ccncc3)cc2c1` (stereo not given) gave Cav3 T inh 0.44, CYP2C19 activ 0, CYP2C19 inhib 98*, CYP2C9 inhib 84* and CYP2C9 activ 0.2.
Cn1ncc(Cl)c1C(=O)Nc1cc(C(F)(F)F)ccc1F was read as Cav3 T inh 0.15.
`O=C(C1CC(c2ccccc2O)=NO1)N1CCc2ccccc2C1` (stereo not given) gave Cav3 T inh -1.8, CYP2C19 activ 0.4, CYP2C19 inhib 62*, CYP2C9 inhib 34 and CYP2C9 activ 0.7.
Screening O=C1NN(c2ccccc2)C(=O)C2C3C=CC(C4CC34)C12 (stereo not given) returned Cav3 T inh 0.53, CYP2C19 activ 1, CYP2C19 inhib -2, CYP2C9 inhib -20 and CYP2C9 activ 1.2.
`COc1ccccc1NC(=O)CNC(=O)c1ccc(F)cc1` gave Cav3 T inh -0.036, CYP2C19 activ 0.8, CYP2C19 inhib 20, CYP2C9 inhib 1 and CYP2C9 activ 1.
Cc1c(F)cccc1NS(=O)(=O)c1ccccc1C#N was read as Cav3 T inh -1.2, CYP2C19 activ 0.4, CYP2C19 inhib 59*, CYP2C9 inhib 29 and CYP2C9 activ 0.7.
Screening COc1cc(C2C3=C(Nc4ncnn42)c2ccccc2CC3)cc(OC)c1OC (stereo not given) returned Cav3 T inh -0.17, CYP2C19 activ 0.3, CYP2C19 inhib 66*, CYP2C9 inhib 66* and CYP2C9 activ 0.3.
Screening CC(=O)Nc1ccc(OCC(O)Cn2nc(C)nc2C)cc1 (stereo not given) returned Cav3 T inh 0.088, CYP2C19 activ 1, CYP2C19 inhib 3, CYP2C9 inhib -7 and CYP2C9 activ 1.1.
`COc1cc2c(cc1OC)C1(Nc3c-2c(-c2ccccc2)nn3-c2ccccc2)C(=O)Nc2ccccc21` (stereo not given) gave Cav3 T inh -1.4, CYP2C19 activ 1, CYP2C19 inhib 3, CYP2C9 inhib 60* and CYP2C9 activ 0.4.
Cc1sc(NC(=O)c2cccs2)c(C(N)=O)c1C was read as Cav3 T inh 0.56, CYP2C19 activ 0.3, CYP2C19 inhib 66*, CYP2C9 inhib 81* and CYP2C9 activ 0.2.
